These results are taken from PubChem BioAssay (NCI).

Among the test systems are NCI-H23 lung; NCI-H226 lung; NCI-H322M lung; HOP-62 NSCLC; NCI-H460 lung; HOP-92 NSCLC; NCI-H522 lung; A549/ATCC NSCLC; 786-0 renal; COLO 205 colon.
Experiment in all cases: NCI-60 one-dose screen, 48 h (100 = growth as untreated, 0 = no growth, -100 = all killed)
Holding throughout (conditions): 10 µM unless noted

Compounds without any hit were thinned out: in the full panel of roughly 83,000, 20% have a hit.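 Single-concentration screen, 48 h exposure, 96-well plates. Endpoint: percent growth. Below 10 = active.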 Unmarked numbers belong to inactive results. The source made the active and inactive calls.

`COc1ccc(OC)c(/C=C2\Oc3cc(OCCN4CCCC4)ccc3C2=O)c1`: the growth in the experiment with NCI-H23 lung was 87.7%; in the experiment with NCI-H226 lung, 104%; in the experiment with NCI-H322M lung it was 97.4%; in the experiment with HOP-62 NSCLC, 87.2%; in the experiment on NCI-H460 lung, 99.1%; in the experiment with HOP-92 NSCLC it was 92.3%. Further, the growth in the experiment on NCI-H522 lung is 103%; with A549/ATCC NSCLC, 103%; in the experiment on 786-0 renal, 93.9%; with COLO 205 colon, 97.9%.

As for `N#CC1=C(N)n2nc(-c3ccncc3)nc2NC1c1cccc2ccccc12` (stereo not given), the growth in the experiment on NCI-H23 lung is 90.4%; with NCI-H226 lung, 78.3%; in the experiment on NCI-H322M lung it was 106%; in the experiment on HOP-62 NSCLC, 88.2%; with NCI-H460 lung, 100%; in the experiment on HOP-92 NSCLC it was 40.4%. For the same molecule, the growth in the experiment with NCI-H522 lung was 75.2%; in the experiment with A549/ATCC NSCLC it was 92.4%; in the experiment on 786-0 renal it was 88%; in the experiment with COLO 205 colon, 106%.

As for `NC(CC(N)C(=O)O)C(=O)O` (stereo not given), the growth in the experiment on NCI-H23 lung is 107%; in the experiment with NCI-H226 lung, 103%; in the experiment on NCI-H322M lung, 103%; in the experiment with HOP-62 NSCLC, 117%; in the experiment with NCI-H460 lung, 108%; in the experiment with HOP-92 NSCLC it was 115%. Besides, the growth in the experiment on NCI-H522 lung was 79.7%; with A549/ATCC NSCLC, 99.4%; in the experiment with 786-0 renal, 105%; in the experiment on COLO 205 colon, 115%.

As for `O=C(O)C(Cc1ccccc1)N1C(=O)/C(=C/C(Cl)=C/c2ccc([N+](=O)[O-])cc2)SC1=S` (stereo not given), the growth in the experiment with NCI-H23 lung was 16.1%; with NCI-H226 lung it was 71.2%; in the experiment on NCI-H322M lung, 70.9%; in the experiment with HOP-62 NSCLC it was 47.7%; in the experiment on NCI-H460 lung, 50.1%; in the experiment with HOP-92 NSCLC it was 20%. The growth in the experiment on NCI-H522 lung is 0.83% (active); in the experiment with A549/ATCC NSCLC it was 81.2%; with 786-0 renal it was -31.6% (active); in the experiment on COLO 205 colon it was 17.4%.

As to `Cc1ccc(S(=O)(=O)N2CCC(C(=O)Nc3ccc(F)cc3F)CC2)cc1`, the growth was 95.8% in the experiment on NCI-H23 lung; 87.9% in the experiment on NCI-H226 lung; 112% in the experiment with NCI-H322M lung; 96.2% in the experiment on HOP-62 NSCLC; 107% in the experiment on NCI-H460 lung; 82.2% in the experiment on HOP-92 NSCLC. Also, the growth is 102% with NCI-H522 lung, 91.8% with A549/ATCC NSCLC, 89.9% in the experiment on 786-0 renal and 99.3% in the experiment with COLO 205 colon.

With `CCOC(=O)c1cc(/C(=N\O)c2cc(OC)c(OC)c(OC)c2)n2cc(C)cc(C)c12`, the growth with NCI-H23 lung is 55.2%; in the experiment on NCI-H226 lung, 74.3%; in the experiment on NCI-H322M lung it was 66.2%; in the experiment with HOP-62 NSCLC, 32.3%; in the experiment with NCI-H460 lung, 4.9% (active); with HOP-92 NSCLC, 51.9%. The growth with NCI-H522 lung was -10.6% (active); with A549/ATCC NSCLC it was 34.9%; in the experiment with 786-0 renal it was 19.1%; in the experiment with COLO 205 colon it was 11.5%.

As for `O=C(Nc1ccccc1)OCC1OCOC(COC(=O)Nc2ccccc2)C1OC(=O)Nc1ccccc1` (stereo not given), the growth with NCI-H23 lung was 67.1%; in the experiment with NCI-H226 lung, 84%; in the experiment on NCI-H322M lung it was 49.4%; with HOP-62 NSCLC, 64.8%; in the experiment on NCI-H460 lung it was 6.23% (active); with HOP-92 NSCLC, 94.9%. Moreover, the growth with NCI-H522 lung is 38.2%; with A549/ATCC NSCLC, 47.9%; with 786-0 renal it was 49.3%; in the experiment on COLO 205 colon, 91.6%.

Take `COC(=O)CCCCN=Cc1c(O)c(O)c(C(C)C)c2cc(C)c(-c3c(C)cc4c(C(C)C)c(O)c(O)c(C=NCCCCC(=O)OC)c4c3O)c(O)c12`: the growth was 15.6% with NCI-H23 lung; 41.4% in the experiment with NCI-H226 lung; 25.4% in the experiment with NCI-H322M lung; 27.3% in the experiment with HOP-62 NSCLC; 5.03% (active) in the experiment on NCI-H460 lung; -10.1% (active) in the experiment with HOP-92 NSCLC. The growth in the experiment with NCI-H522 lung was -0.222% (active); in the experiment on A549/ATCC NSCLC it was 21%; with 786-0 renal, 21.7%; in the experiment with COLO 205 colon it was 10.2%.

Consider `Nc1c(C(=O)Nc2cccc([N+](=O)[O-])c2)sc2nc3c(cc12)C(O)CCC3` (stereo not given), for which the growth with NCI-H23 lung is 67.6%; in the experiment on NCI-H226 lung, 80.8%; with NCI-H322M lung, 78.2%; in the experiment on HOP-62 NSCLC, 55.1%; in the experiment with NCI-H460 lung, 28.2%; in the experiment on HOP-92 NSCLC, 72.1%. For the same molecule, the growth in the experiment on NCI-H522 lung is 28.3%; with A549/ATCC NSCLC it was 39.2%; in the experiment with 786-0 renal, 68.7%; with COLO 205 colon, 40.8%.

For `COc1cc(/C=C/C(=O)c2ccc(NC(=O)CN3CCN(c4cc5c(cc4F)c(=O)c(C(=O)O)cn5C4CC4)CC3)cc2)cc(OC)c1OC`, the growth with NCI-H23 lung was -35.6% (active); in the experiment on NCI-H226 lung it was -9.81% (active); in the experiment with NCI-H322M lung, -7.05% (active); with HOP-62 NSCLC it was 4.38% (active); in the experiment with NCI-H460 lung, -20% (active); in the experiment with HOP-92 NSCLC, -1.75% (active). In addition, the growth in the experiment with NCI-H522 lung is -71.5% (active); in the experiment with A549/ATCC NSCLC, -19.2% (active); with 786-0 renal it was -67.8% (active); in the experiment on COLO 205 colon it was -12.8% (active).

For `CCOC(=O)/C=C\C(=O)NC(N)=O`, the growth is 102% in the experiment with NCI-H23 lung; 96.9% in the experiment with NCI-H226 lung; 104% in the experiment with NCI-H322M lung; 87.8% in the experiment on HOP-62 NSCLC; 110% in the experiment with NCI-H460 lung; 94.5% in the experiment with HOP-92 NSCLC. Further, the growth in the experiment with NCI-H522 lung is 90.3%; with A549/ATCC NSCLC, 77.8%; in the experiment with 786-0 renal, 103%; in the experiment on COLO 205 colon, 115%.

On to `COc1cccc(/C=C/C(=O)c2sc(Nc3ccc(O)cc3)nc2C)c1`, for which the growth with NCI-H23 lung is 92.3%; in the experiment on NCI-H226 lung, 107%; with NCI-H322M lung it was 93.5%; with HOP-62 NSCLC it was 107%; with NCI-H460 lung it was 105%; with HOP-92 NSCLC, 107%. Further, the growth in the experiment on NCI-H522 lung was 24.9%; with A549/ATCC NSCLC, 88.2%; in the experiment on 786-0 renal it was 80.2%; in the experiment with COLO 205 colon it was 115%.

As to `CCCCCCC[C@@H](O)CC(=O)N[C@H](CCCCN)C(=O)N[C@H](Cc1c[nH]c2ccccc12)C(=O)NC(CCCCN)C(=O)N[C@H](CC(C)C)C(=O)N[C@H](Cc1ccccc1)C(=O)N[C@H](CCCCN)C(=O)N[C@H](CCCCN)C(=O)N[C@H](CC(C)C)C(=O)N1CCCC1C(=O)N[C@H](CCCCN)C(=O)N[C@H](Cc1ccccc1)C(=O)N[C@H](CC(C)C)C(=O)N[C@H](Cc1c[nH]cn1)C(=O)N[C@H](CC(C)C)C(=O)N[C@H](C)C(=O)N[C@H](CCCCN)C(=O)N[C@H](CCCCN)C(=O)N[C@H](Cc1ccccc1)C(=O)O` (stereo not given in full), the growth is -41.6% (active) in the experiment on NCI-H23 lung; -21.3% (active) in the experiment with NCI-H226 lung; -71.9% (active) in the experiment with NCI-H322M lung; -59% (active) in the experiment on HOP-62 NSCLC; -25.4% (active) in the experiment with NCI-H460 lung; -54.4% (active) in the experiment with HOP-92 NSCLC. The growth is -48.8% (active) in the experiment on NCI-H522 lung, -47.3% (active) in the experiment on A549/ATCC NSCLC, -34.4% (active) in the experiment with 786-0 renal and -47.6% (active) in the experiment on COLO 205 colon.
